Data as given in PubChem BioAssay (NCI).
This is part of a sample that, as a whole, favours compounds with a hit. Of some 83,000 tested, about 20% had one in any assay.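 How to read the values: 0–100, growth inhibition (40 = 60% inhibited); 0, no net growth; -100 to 0, cell death (-40 = 40% of starting cells died; -100 = all dead).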 A number with no mark means an inactive call. Activity calls are given as the source filed them. How the source made its calls: active means growth percent below 10; inactive means the rest.

These compounds were tested on HL-60(TB) leukemia (assay: NCI-60 one-dose screen, 48 h (100 = growth as untreated, 0 = no growth, -100 = all killed)). Details: 10 µM unless noted.
Compound Brc1ccc2c(c1)-c1ccccc1C1=NCCN12 has a growth of 18.2%. For COc1cc(NCCCN(CC(C)C)C2CCCC2)c2ncccc2c1, the growth was 22.5%. CC[C@]12C=CCN3CC[C@@]4(c5cc([C@H]6CCC(=O)N6)c(OC)cc5N(C)[C@H]4[C@@](O)(C(=O)OC)[C@@H]1OC(C)=O)[C@@H]32 gave a growth of 109% [2.5 µM]. With NCCOc1ncccc1/C=C1\c2ccccc2-c2ccc(F)cc21 the growth was -38.6% (active). CCC(=O)N1C/C(=C/c2ccc(Br)cc2)C(=O)/C(=C/c2ccc(Br)cc2)C1 was tested, and the growth was -26.2% (active). Nc1nccc(Nc2ccccc2)n1 was tested, and the growth was 105%. For CCN(CC)CCN1CC(O)=C(c2nc(-c3ccc(Cl)cc3)cs2)C1=N, the growth was -33.7% (active). O=C(CI)NC(=O)NC(=O)NCc1ccccc1 was tested, and the growth was -10.5% (active). COc1ccc(/C=C2\N=C(Nc3ccccc3)N(NC(=O)c3ccccn3)C2=O)cc1 showed a growth of 97.7%. With O=C1OC(Oc2ccc(Br)cc2)(c2ccccc2)c2ccccc21 (stereo unspecified) the growth was 120%. Work on Cn1cc(-c2nc(-c3c[nH]c4ncccc34)cs2)c2cc(Br)ccc21 yielded a growth of 79.1%. For COc1cc2c(cc1OC)-c1ccc3cc4c(cc3c1N(CCN(C)C)C2)OCO4, the growth was -33.9% (active). With CCCCCC(CCC)COC(=O)c1ccc(OC)cc1 (stereo unspecified) the growth was 90.5%. Compound COc1ccc2sc3c(NCCO)nc4ccccc4c3c(=O)c2c1 has a growth of 104%. Work on COc1ccncc1S(=O)(=O)NC(=O)Nc1ccc(Cl)c(Cl)c1 yielded a growth of 84.8%. In the case of CC(C)OC(=O)OCOP(=O)(OCOC(=O)OC(C)C)C1CCCN(O)C1=O (stereo unspecified), the growth is reported as 6.5% (active).
